Data: paper PMC7819943, “Rice protein-binding microarrays: a tool to detect cis-acting elements near promoter regions in rice”
Over roughly 68,000 sequences, “fluorescence intensity (a.u.)” has its median near 9,100; the highest 2% begin near 16,000. The sample holds the highest values, similar sequences and a random draw of the others, so the mix is not that of the screen.

molecular target: OsWRKY34 (Oryza sativa, UniProt Q0JBA9 1-250); assay: protein-binding microarray (RPBM); PBS, 2% BSA, 51.3 ng/ul salmon testes DNA, 50 uM zinc acetate, 200 nM TF, 25 C, 1 h; high values mean tight binding; details: protein: recombinant; tags: N-terminal polyhistidine and DsRed monomer fusion (pET32a); label: CyDye5-dUTP incorporated in the synthesized complementary strand; 3' TTTTT single-stranded linker to array surface; dsDNA, one strand shown
Sequence (Q0JBA9 entry or part of it): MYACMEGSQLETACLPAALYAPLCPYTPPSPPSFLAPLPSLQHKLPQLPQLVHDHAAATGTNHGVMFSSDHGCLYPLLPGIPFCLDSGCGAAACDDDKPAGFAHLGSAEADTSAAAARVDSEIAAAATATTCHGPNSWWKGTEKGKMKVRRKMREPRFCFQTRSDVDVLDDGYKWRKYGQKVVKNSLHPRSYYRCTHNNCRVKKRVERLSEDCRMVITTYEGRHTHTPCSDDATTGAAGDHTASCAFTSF
Outline: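 Binding signal here means per-feature fluorescence intensity in arbitrary units. The values were read on an Axon 4000B scanner after a custom Agilent array, double-stranded by primer extension with Cy5-dUTP, was incubated with 200 nM protein at 25 °C for 1 h in PBS with 2% BSA, salmon testes DNA and 50 µM zinc acetate, then washed. The proteins were transcription factors with an N-terminal polyhistidine tag and DsRed, expressed in E. coli BL21-CodonPlus and purified on Ni–NTA.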

Sequence	binding signal
GGGGTTAGTTGTCCGTTTTGCATAGTTGGGGATAAAAAATCGGAGTCACCTAGTGCAG	18500 fluorescence intensity (a.u.)
GCAGCCCTCAATTTCTATGGCGATCGCCTCTGCTTCGTCGCGGAGTCACCTAGTGCAG	8440 fluorescence intensity (a.u.)
TTACTATACTATTAATATCTGATCACACCTGTCATACACACGGAGTCACCTAGTGCAG	9710 fluorescence intensity (a.u.)
CGTTGACTCCATCTCTTTAACATATTTTAGGAGCATGCTTCGGAGTCACCTAGTGCAG	8610 fluorescence intensity (a.u.)
GCAATTTGCCTCTTTGTTCCTCATAGTCCAGACACAATTCCGGAGTCACCTAGTGCAG	9840 fluorescence intensity (a.u.)
CGTTGGGAGTTGGGAGGGATGGGTGGTGCATCAAGATTGACGGAGTCACCTAGTGCAG	23500 fluorescence intensity (a.u.)
CTAACCTGGACCGTCCATCCGCGCGAAGTTTTCTCCACCGCGGAGTCACCTAGTGCAG	9060 fluorescence intensity (a.u.)
TCTTTTTTCTCTTCTTCTTCTCCTCCATTCCATTCCATTTCGGAGTCACCTAGTGCAG	8930 fluorescence intensity (a.u.)
GTTCCCAACGGTCACCTCGTCGTCGTTGCCAAATCTGCCACGGAGTCACCTAGTGCAG	8670 fluorescence intensity (a.u.)
GGGGAGGGAGCCGGGCGGGATTCAGCCATGAGGAGGAGGGCGGAGTCACCTAGTGCAG	9050 fluorescence intensity (a.u.)
GGACCATCTCCGCCGCCGCCGCTGCCATCACTTCGTCCTCCGGAGTCACCTAGTGCAG	17600 fluorescence intensity (a.u.)
GGGGTGGTGGTGGTGGCGGCGGCAGTGTTGTTGGTCGCCGCGGAGTCACCTAGTGCAG	13500 fluorescence intensity (a.u.)
GGCCACGCCCGCCTCCGCGATCGTCCTCGCCGGCGACTGCCGGAGTCACCTAGTGCAG	8410 fluorescence intensity (a.u.)
AATGGGTGTTTTTTTAGTTGTTGTGTGTGTTTGGACGATTCGGAGTCACCTAGTGCAG	10400 fluorescence intensity (a.u.)
TCTACAAACTTGGTCAAACTTAAAACAGTTTGACTTTGACCGGAGTCACCTAGTGCAG	14600 fluorescence intensity (a.u.)
ATGTACGACGCTATTGACTTTTTAACCAACGTTTGACTATCGGAGTCACCTAGTGCAG	11000 fluorescence intensity (a.u.)
AAACGCTATTGACTTTTTTTATAAATGTATGACCATTCGTCGGAGTCACCTAGTGCAG	10400 fluorescence intensity (a.u.)
CTCTCTTTTCCTTTTCTAATTTTAGATTTTATTTTATTTTCGGAGTCACCTAGTGCAG	8600 fluorescence intensity (a.u.)
ATTTGGTTTTATATGTTTGTGGAGTGATATATTTCGTATTCGGAGTCACCTAGTGCAG	8350 fluorescence intensity (a.u.)
GTTTGTCGTAGTAGTTTATTTTTGACACCGGCTTTCAAATCGGAGTCACCTAGTGCAG	9880 fluorescence intensity (a.u.)
TTGTAGTCCGCTGCTTTCCCTTTCTTTTATCTTCTCTTTCCGGAGTCACCTAGTGCAG	8450 fluorescence intensity (a.u.)

Sequence	binding signal
TCCCCTACCGCTGCCCACCGCCGTCCACCACCGCCTTTCTCGGAGTCACCTAGTGCAG	17000 fluorescence intensity (a.u.)
GGGGCGATTTTTTTTTTTTTTTAGAATTGCGAGATAGGGGCGGAGTCACCTAGTGCAG	10700 fluorescence intensity (a.u.)
GATGGCTTCGATTTGCTGTGTTACTTCTTTTTTCTAGTTTCGGAGTCACCTAGTGCAG	16900 fluorescence intensity (a.u.)
ATACTCGAGATGGGCGCTTGGTACTTGCATGTTTCCATTCCGGAGTCACCTAGTGCAG	8680 fluorescence intensity (a.u.)
CATCTCCTCCGTTTTCCGCGCACATGTTTTTTAAACTGCTCGGAGTCACCTAGTGCAG	10400 fluorescence intensity (a.u.)
TCCATTGACACCGGCACACGCACACGCACACCCGCACCGCCGGAGTCACCTAGTGCAG	8960 fluorescence intensity (a.u.)
ACATATTGGTTGACTTTTTGCCGGGTCCACCGATTGGCACCGGAGTCACCTAGTGCAG	17700 fluorescence intensity (a.u.)
ATCCCAATCCATGATCCAGCCATTCATCATCTGCATATATCGGAGTCACCTAGTGCAG	9790 fluorescence intensity (a.u.)
GCACAAAACCCTCGAGCACCGCCCGCCGCTATATAACAACCGGAGTCACCTAGTGCAG	9960 fluorescence intensity (a.u.)
CCGGTATTGATGTGTTCCCCAAGCCAAAAAAAAAAAGAAGCGGAGTCACCTAGTGCAG	64800 fluorescence intensity (a.u.)
GACATAAGTTTATTATCTATATCCATAGTACGTTTAATCCCGGAGTCACCTAGTGCAG	10100 fluorescence intensity (a.u.)
ACTCTCTTCCTCACGACGCACCACGGGCTAGCCACTCCTACGGAGTCACCTAGTGCAG	8340 fluorescence intensity (a.u.)
GGGCGTGTGGTTGAGAACTTGATTGGGATGATGATGAGACCGGAGTCACCTAGTGCAG	10400 fluorescence intensity (a.u.)
TAGCTCCAGTATTAATTTCTTTCCATCCTCCATTTTCTTGCGGAGTCACCTAGTGCAG	9120 fluorescence intensity (a.u.)
ATTATATGTCATTTGACTTTTCTCTTAGCTAAAGTTCTTTCGGAGTCACCTAGTGCAG	9800 fluorescence intensity (a.u.)
GCAGTTTCAGTGTGTGTTTGGTTGCAAGTTGTTGCATCTGCGGAGTCACCTAGTGCAG	8410 fluorescence intensity (a.u.)
TGGGGTTCTTGTTTTTCTTTTCCGGGATCTTTGGGTGATGCGGAGTCACCTAGTGCAG	15900 fluorescence intensity (a.u.)
CTTGCTGTTACGCACCACATTGATTTACTTTCTTTTTCTTCGGAGTCACCTAGTGCAG	11600 fluorescence intensity (a.u.)
TCCTCGCCGACGGCGTGCCGGCTCACGTTGCACCTCACCGCGGAGTCACCTAGTGCAG	8210 fluorescence intensity (a.u.)
TTCTTGGTTTTGAGTTCTCTTCTCGGTTTTCTCTTTAGCGCGGAGTCACCTAGTGCAG	9000 fluorescence intensity (a.u.)
TATGCATACTTTTTTATCACTGTAGTTACTAGCTAAGATCCGGAGTCACCTAGTGCAG	9000 fluorescence intensity (a.u.)
